Measurements reported in PMC5700166.
Changes are numbered by the printed parent chain.

Columns and labels:
Assay in all cases: protein-binding microarray (PBM); PBM: ~300 nM protein, 6 mM HEPES pH 7.8, 80 mM KCl, 0.5 mM EDTA, 0.5 mM EGTA, 6% glycerol, 35 ng/ul poly-dIdC, 1% milk, 1 h, room temperature; Ap Aiptasia and Nv Nematostella (sea anemones) / Co Capsaspora / Aq Amphimedon (sponge) / Dm Drosophila / Hu human; RHD is the Rel homology domain; high values mean tight binding
Conditions in all cases: dsDNA, one strand shown
[1] = target: T1, GST-Ap-NF-kB RHD (Exaiptasia pallida (Aiptasia), UniProt A0A913YAJ5 2-422)
T1 sequence: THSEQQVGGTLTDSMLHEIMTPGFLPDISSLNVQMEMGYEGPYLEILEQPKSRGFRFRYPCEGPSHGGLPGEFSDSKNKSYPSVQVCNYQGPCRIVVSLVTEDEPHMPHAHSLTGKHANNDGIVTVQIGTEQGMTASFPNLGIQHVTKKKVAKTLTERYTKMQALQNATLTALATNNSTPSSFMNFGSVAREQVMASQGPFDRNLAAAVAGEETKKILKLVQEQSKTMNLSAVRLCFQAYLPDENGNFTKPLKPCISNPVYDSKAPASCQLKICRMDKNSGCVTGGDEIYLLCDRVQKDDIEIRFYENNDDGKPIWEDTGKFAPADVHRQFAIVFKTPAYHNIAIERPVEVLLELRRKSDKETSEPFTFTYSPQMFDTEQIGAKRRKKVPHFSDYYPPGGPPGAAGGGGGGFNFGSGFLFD

[2] = target: T2, GST-Nv-NF-kB (Cys allele) (Nematostella vectensis, UniProt E5G601 2-411)
T2 sequence: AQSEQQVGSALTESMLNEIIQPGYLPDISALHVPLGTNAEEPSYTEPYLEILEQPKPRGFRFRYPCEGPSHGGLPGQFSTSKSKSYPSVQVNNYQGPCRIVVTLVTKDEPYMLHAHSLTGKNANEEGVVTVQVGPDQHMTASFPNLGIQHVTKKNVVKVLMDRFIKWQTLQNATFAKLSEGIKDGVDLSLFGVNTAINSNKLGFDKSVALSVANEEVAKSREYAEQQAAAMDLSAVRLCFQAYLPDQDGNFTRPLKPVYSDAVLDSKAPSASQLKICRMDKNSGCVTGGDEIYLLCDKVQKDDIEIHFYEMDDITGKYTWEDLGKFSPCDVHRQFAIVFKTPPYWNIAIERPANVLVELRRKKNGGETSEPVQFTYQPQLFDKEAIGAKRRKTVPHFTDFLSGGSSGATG

[3] = target: T3, GST-Nv-NF-kB (Ser allele) (Nematostella vectensis, UniProt A7UNT2 2-411)
T3 sequence: T2 sequence with Q21R, C66S, S207N, E215Q, V217A, E225K, A268E, D399E

[4] = target: T4, GST-Co-NF-kB (Capsaspora owczarzaki, UniProt F1ARL5 200-546)
T4 sequence: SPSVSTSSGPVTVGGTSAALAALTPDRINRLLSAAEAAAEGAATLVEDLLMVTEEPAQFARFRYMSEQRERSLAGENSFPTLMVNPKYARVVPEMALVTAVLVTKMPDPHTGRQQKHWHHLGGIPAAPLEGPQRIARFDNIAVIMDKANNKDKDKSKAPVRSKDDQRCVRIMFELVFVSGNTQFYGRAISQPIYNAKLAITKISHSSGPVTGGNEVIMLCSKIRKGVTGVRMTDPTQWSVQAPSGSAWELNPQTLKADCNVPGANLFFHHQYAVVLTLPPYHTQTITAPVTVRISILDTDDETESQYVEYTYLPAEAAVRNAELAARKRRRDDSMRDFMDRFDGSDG

[5] = target: T5, GST-Dm-Relish (Drosophila melanogaster, UniProt Q94527 99-473)
T5 sequence: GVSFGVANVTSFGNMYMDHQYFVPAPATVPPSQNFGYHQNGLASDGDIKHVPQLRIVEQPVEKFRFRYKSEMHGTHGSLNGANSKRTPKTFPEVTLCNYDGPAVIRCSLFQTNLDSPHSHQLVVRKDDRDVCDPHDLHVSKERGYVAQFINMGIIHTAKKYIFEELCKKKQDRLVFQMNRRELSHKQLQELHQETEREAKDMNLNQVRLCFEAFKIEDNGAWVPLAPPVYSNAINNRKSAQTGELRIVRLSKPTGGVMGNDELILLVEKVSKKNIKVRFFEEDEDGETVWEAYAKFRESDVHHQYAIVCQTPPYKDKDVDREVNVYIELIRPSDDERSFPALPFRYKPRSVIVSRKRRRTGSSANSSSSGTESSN

[6] = target: T6, GST-Aq-NF-kB (Amphimedon queenslandica, UniProt A9Y5G7 2-389)
T6 sequence: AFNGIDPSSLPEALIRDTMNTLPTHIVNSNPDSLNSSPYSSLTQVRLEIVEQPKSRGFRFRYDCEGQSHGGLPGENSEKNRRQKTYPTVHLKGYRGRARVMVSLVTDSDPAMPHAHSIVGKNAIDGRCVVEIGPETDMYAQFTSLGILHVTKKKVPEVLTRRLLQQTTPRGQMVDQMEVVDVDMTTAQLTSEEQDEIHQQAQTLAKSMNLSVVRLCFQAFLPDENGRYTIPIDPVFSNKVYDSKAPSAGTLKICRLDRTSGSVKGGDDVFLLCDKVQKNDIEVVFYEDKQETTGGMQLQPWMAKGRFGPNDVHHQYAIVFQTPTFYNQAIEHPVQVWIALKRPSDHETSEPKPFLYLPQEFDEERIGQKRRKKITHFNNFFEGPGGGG

[7] = target: GST-Hu-p50 (Homo sapiens, UniProt P19838 7-356)
Chain of GST-Hu-p50 (P19838 7-356): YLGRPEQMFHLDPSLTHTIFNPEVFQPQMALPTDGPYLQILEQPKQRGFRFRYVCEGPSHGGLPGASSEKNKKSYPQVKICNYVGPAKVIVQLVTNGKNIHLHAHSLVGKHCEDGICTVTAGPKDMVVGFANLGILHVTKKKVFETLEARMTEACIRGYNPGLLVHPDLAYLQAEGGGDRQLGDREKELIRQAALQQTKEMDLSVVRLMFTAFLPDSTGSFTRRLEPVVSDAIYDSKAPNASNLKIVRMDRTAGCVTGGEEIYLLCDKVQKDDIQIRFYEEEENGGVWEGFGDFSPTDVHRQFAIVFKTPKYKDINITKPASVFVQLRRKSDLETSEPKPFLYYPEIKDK

| Sequence | binding signal [1] | binding signal [2] | binding signal [3] | binding signal [4] | binding signal [5] | binding signal [6] | binding signal [7] |
| --- | --- | --- | --- | --- | --- | --- | --- |
| CCGATTAACATCAGGATTGTCCCTGATGTTAATCGGGTCTTGATTCGCTTGACGCTGCTG | 2.96 z-score | 3.96 z-score | 2.92 z-score | 1.06 z-score | 1.57 z-score | 5.51 z-score | 2.84 z-score |
| CCGATTAACATCATTTCCCTTGCTGATGTTAATCGGGTCTTGATTCGCTTGACGCTGCTG | 2.33 z-score | 3.78 z-score | 3.79 z-score | 1.62 z-score | 1.3 z-score | 3.29 z-score | 2.9 z-score |
| CCGATTAACATCAAAACATCCCCTGATGTTAATCGGGTCTTGATTCGCTTGACGCTGCTG | 6.41 z-score | 8.11 z-score | 8.22 z-score | 4.63 z-score | 8.65 z-score | 7.07 z-score | 5.91 z-score |
| CCGATTAACATCAGGGGATTCGATGATGTTAATCGGGTCTTGATTCGCTTGACGCTGCTG | 5.58 z-score | 5.21 z-score | 7.7 z-score | 2.24 z-score | 3.8 z-score | 3.6 z-score | 5.33 z-score |
| CCGATTAACATCAGGGAATTCTATGATGTTAATCGGGTCTTGATTCGCTTGACGCTGCTG | 5.04 z-score | 6.52 z-score | 6.75 z-score | 3.81 z-score | 3.59 z-score | 5.61 z-score | 4.8 z-score |
| CCGATTAACATCAGGAAGTCCCCTGATGTTAATCGGGTCTTGATTCGCTTGACGCTGCTG | 8.63 z-score | 8.97 z-score | 6.92 z-score | 2.68 z-score | 8.96 z-score | 8.77 z-score | 6.94 z-score |
| CCGATTAACATCAAAGACCCCCCTGATGTTAATCGGGTCTTGATTCGCTTGACGCTGCTG | 6.11 z-score | 4.15 z-score | 4.24 z-score | 3.36 z-score | 7.07 z-score | 5.33 z-score | 4.3 z-score |
| CCGATTAACATCACCCTCCCCCCTGATGTTAATCGGGTCTTGATTCGCTTGACGCTGCTG | 4.55 z-score | 4.25 z-score | 4.55 z-score | 6.06 z-score | 3.66 z-score | 3.9 z-score | 4.13 z-score |
| CCGATTAACATCAAACTTCCCCCTGATGTTAATCGGGTCTTGATTCGCTTGACGCTGCTG | 7.75 z-score | 7.86 z-score | 9.14 z-score | 9.35 z-score | 7.36 z-score | 7.49 z-score | 6.72 z-score |
| CCGATTAACATCAGGGGAAAGTATGATGTTAATCGGGTCTTGATTCGCTTGACGCTGCTG | 6.56 z-score | 7.79 z-score | 9.37 z-score | 7.64 z-score | 2.88 z-score | 5.82 z-score | 5.75 z-score |
| CCGATTAACATCAGGGGAGAAACTGATGTTAATCGGGTCTTGATTCGCTTGACGCTGCTG | 4.39 z-score | 4.53 z-score | 5.55 z-score | 7.07 z-score | 5.35 z-score | 3.64 z-score | 4.05 z-score |
